The nature of assay [1]: NCI Yeast Anticancer Drug Screen. Data for the rad50 strain (AID 155).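 Note: 0% = growth of vehicle-only cultures of the same strain.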 To be noted: S. cerevisiae rad50 strain growth inhibition; at 50.0 µM; active compounds read high. In outline: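 Relative growth inhibition (compound vs vehicle) was measured in yeast with a defined repair-gene alteration.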
Assay [2] can be described thus: NCI Yeast Anticancer Drug Screen. Data for the mec2-1 strain (AID 157). As to conditions: S. cerevisiae mec2-1 strain, at 50.0 µM, active compounds read high. In outline: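 Using mec2-1 yeast: add compound, measure growth, express inhibition versus vehicle-treated cultures.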
Assay [3] is described as follows: NCI Yeast Anticancer Drug Screen. Data for the sgs1 mgt1 strain (AID 161).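 Note: 0% = growth of cultures given vehicle only.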 To be noted: S. cerevisiae sgs1 mgt1 strain, at 50.0 µM, active compounds read high. An outline of the steps:
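Compounds are added to genetically altered yeast, and growth is compared with cultures given vehicle alone to give percent inhibition.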

Assay [4] in a line: NCI Yeast Anticancer Drug Screen. Data for the cln2 rad14 strain (AID 165).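 Note: 0% = growth equal to vehicle treated cultures.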 To be noted: S. cerevisiae cln2 rad14 strain, at 50.0 µM, active compounds read high. An outline of the steps: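 Yeast strain cln2 rad14, bearing defects in cell cycle control and DNA repair, serves as the test system; values reflect growth inhibition compared with vehicle.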
Assay [5] is described as follows: NCI Yeast Anticancer Drug Screen. Data for the bub3 strain (AID 167). As to conditions: S. cerevisiae bub3 mutant strain, at 50.0 µM, active compounds read high. An outline of the steps:
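Screening used yeast with an engineered genetic alteration affecting cell cycle control. Compound-exposed cultures were compared with vehicle cultures, and reduced growth was taken as inhibition.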

A short description of assay [6]: NCI Yeast Anticancer Drug Screen. Data for the mlh1 rad18 strain (AID 175). As to conditions: S. cerevisiae mlh1 rad18 strain growth inhibition; at 50.0 µM; active compounds read high. In outline:
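Steps: expose repair-defective yeast to compound; measure growth; express inhibition against vehicle-treated controls.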

This is part of a sample that, as a whole, favours compounds with a hit. Of some 79,000 tested, about 15% had one in any assay. Unmarked numbers belong to inactive results. Activity calls are given as the source filed them. Cut-off read from the data, not from the text of the source: active = growth inhibition above about 70%; inactive = the rest.

Consider `CCOC(=O)N1N=C(c2ccccc2)OC2(N3CCCC3)CCC(C(C)(C)C)CC12` (stereo unspecified), for which the growth inhibition in assay [1] was 11.1%; in assay [2], 10.6%; in assay [3], 9.4%; in assay [4], -4.5%; in assay [5], -4.25%; in assay [6] it was 27.9%.

`NCC1OCOC2C(C(=O)O)OCOC12` (stereo unspecified): the growth inhibition is 10.6% in assay [1]; 2.6% in assay [2]; 14.3% in assay [3]; -16% in assay [4]; 3.8% in assay [5]; -3.7% in assay [6].

As to `COc1ccc(C(C)=O)cc1CCCO`, the growth inhibition in assay [1] is -1.55%; in assay [2], 5.85%; in assay [3] it was 0.4%; in assay [4], 30.6%; in assay [5] it was 13%; in assay [6], 20.6%.

For `CCOCCOCCOCc1nc(C#N)c(N)o1`, the growth inhibition in assay [1] is -35.6%; in assay [2], -23.3%; in assay [3] it was -27.8%; in assay [4], -14.8%; in assay [5] it was -30.5%; in assay [6], -63.4%.

`N#C/C(=C\c1cccs1)C(N)=S`: the growth inhibition in assay [1] is 6.85%; in assay [2], -18.6%; in assay [3], -6.45%; in assay [4] it was -31.2%; in assay [5], -9.1%; in assay [6], 1.65%.

For the compound `O=C(O)CC1CC(=O)c2cccn21` (stereo unspecified), the growth inhibition is -4.35% in assay [1]; 4.85% in assay [2]; -8.15% in assay [3]; 3.6% in assay [4]; 0.8% in assay [5]; -34% in assay [6].

Consider `O=C1O/C(=C(\Br)c2ccccc2)c2ccccc21`, for which the growth inhibition in assay [1] was 52.9%; in assay [2], -1.4%; in assay [3], 55.2%; in assay [4], 4.2%; in assay [5], 29.1%; in assay [6] it was 31.6%.

`Nc1c2cc3c(cc2c[n+]2ccc4ccccc4c12)OCO3`: the growth inhibition in assay [1] is 38.9%; in assay [2], 44%; in assay [3] it was 32.6%; in assay [4], 19.9%; in assay [5], 43.9%; in assay [6], 54.5%.

In the case of `COc1ccc2c(c1)C(=O)N1CCOC1C2C(=O)O` (stereo unspecified), the growth inhibition was 0.1% in assay [1]; -31.8% in assay [2]; -9.5% in assay [3]; 11.3% in assay [4]; -0.8% in assay [5]; -30.3% in assay [6].

On to `O=S(=O)(O)c1cc(Cl)c(O)c(Cl)c1`, for which the growth inhibition in assay [1] was 7.25%; in assay [2], -21.8%; in assay [3] it was 9.15%; in assay [4], -41.9%; in assay [5], 6.8%; in assay [6] it was 23.2%.

For the compound `C/C(=N/NC(=S)NNC(=S)N(C)c1ccccc1)c1nccc2ccccc12`, the growth inhibition in assay [1] was 85.8% (active); in assay [2], 87% (active); in assay [3] it was 86% (active); in assay [4] it was 79.2% (active); in assay [5], 76.6% (active); in assay [6], 79.8% (active).

Take `O=C(NNC(=O)c1ccc(Cl)c(Cl)c1)c1ccc(Cl)c(Cl)c1`: the growth inhibition is -37.9% in assay [1]; -56.5% in assay [2]; -25.1% in assay [3]; 6.15% in assay [4]; -16.4% in assay [5]; -33.1% in assay [6].

As to `OCc1c(CO)c(-c2ccc(Cl)cc2)n2c1CCC2`, the growth inhibition in assay [1] was 29.4%; in assay [2], -15%; in assay [3], 8.4%; in assay [4] it was 29.2%; in assay [5], -6.35%; in assay [6], 34.5%.

Regarding `O=C(CC(C(=O)O)S(=O)(=O)O)Nc1ccc(S(=O)(=O)c2ccc(NC(=O)CC(C(=O)O)S(=O)(=O)O)cc2)cc1` (stereo unspecified), the growth inhibition is 2.45% in assay [1]; 4.55% in assay [2]; 2.55% in assay [3]; -5.55% in assay [4]; -7.9% in assay [5]; -11.3% in assay [6].

With `COc1ccc(C=Nc2c(O)ccc3ccccc23)cc1OC`, the growth inhibition in assay [1] was 12.6%; in assay [2] it was -11.6%; in assay [3], -24.9%; in assay [4] it was -15.3%; in assay [5], -17.4%; in assay [6] it was -0.75%.

Consider `O=C(NN1C(=O)C(Cl)C1c1cccc(Cl)c1)c1ccccc1O` (stereo unspecified), for which the growth inhibition in assay [1] is -58.4%; in assay [2], -29.2%; in assay [3], -8.35%; in assay [4] it was -26.6%; in assay [5], -40.2%; in assay [6], -17.1%.

As to `COc1cc2c(cc1OC)C(=O)C(C1CCCCC1)NC2` (stereo unspecified), the growth inhibition in assay [1] was 20.7%; in assay [2], 9.85%; in assay [3], 8.9%; in assay [4] it was 0.45%; in assay [5], 16.1%; in assay [6], 30.4%.

In the case of `CN1C(=O)C(O)(CC(=O)c2ccccc2)c2ccccc21` (stereo unspecified), the growth inhibition in assay [1] was 0.15%; in assay [2] it was 17.7%; in assay [3] it was 3.3%; in assay [4], -23.9%; in assay [5], 23.4%; in assay [6], -5.65%.

As for `CC(C)c1ccc(OC(=O)Nc2c(Cl)cccc2Cl)cc1`, the growth inhibition is -18.4% in assay [1]; -27.6% in assay [2]; 5.95% in assay [3]; 5.6% in assay [4]; 7.2% in assay [5]; -3.65% in assay [6].

As for `C=CCNC(=S)NCc1ccc(Cl)cc1`, the growth inhibition was 21.3% in assay [1]; 7.8% in assay [2]; 22.7% in assay [3]; -46.6% in assay [4]; 5.15% in assay [5]; 12.1% in assay [6].

Take `COc1ccc2ccccc2c1C(=O)/C=C/c1ccccc1`: the growth inhibition in assay [1] was 35%; in assay [2], 33.6%; in assay [3] it was 38.9%; in assay [4], 47.8%; in assay [5] it was 58.8%; in assay [6] it was 39.4%.

Source of the values: PubChem BioAssay (NCI).
